Our source for the DAPI nuclei signal change (viability), lower = more cytotoxic and inhibition values is PubChem BioAssay AID651582 (Sanford-Burnham Center for Chemical Genomics, 2012).

Several values for one entry are separate records, joined by “and”; a condition that tells them apart may be missing. Equal values may be shown once. Out of some 230,000 compounds screened, about 1,500 (0.65%) were called active.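 Rule for the calls: active = pattern-corrected inhibition of lipid staining of at least 50% with the nuclear-stain viability signal not falling by more than 50%; inactive = the rest, inconclusive results apart.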 Shown is part of a subset that was picked to be rich in actives. The source holds several records for some structures; these can differ, active in one and inactive in another.

The test can be described thus: inhibitors of triacylglycerol accumulation, primary screen, cell-based, uHTS, fluorescence, H9c2 (AID 651582).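 For inhibition: 0% = DMSO wells and 100% = triacsin C control wells.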 Conditions: H9c2 cells, Nile Red lipid (TAG) fluorescence, at 12.5 µM, cells loaded with 200 µM oleic acid; DAPI nuclei signal change (viability), lower = more cytotoxic: measured here: DAPI nuclei count viability; inhibition: stronger effect = higher value.
For the compound `O=C(Nc1nc2c(F)cc(F)cc2s1)C1COc2ccccc2O1` (stereo not drawn), the DAPI nuclei signal change (viability), lower = more cytotoxic is -6.26% and the inhibition is -0.591% (inactive).

Turning to `COc1ccc(S(=O)(=O)N2CCc3ccccc32)cc1C(=O)Nc1cc(S(C)(=O)=O)ccc1Cl`, the DAPI nuclei signal change (viability), lower = more cytotoxic is -36.5% and the inhibition is 61.6% (active).

On to `CCC(=O)N1CCN(c2ccccc2NC(=O)COc2cccc(C)c2C)CC1`, for which the DAPI nuclei signal change (viability), lower = more cytotoxic was -0.0457% and the inhibition is -24.8% (inactive).

Regarding `COc1cc(NC(=O)c2cncc(-c3ccc(C#N)cc3)c2)cc(C(=O)Nc2cccc(C(F)(F)F)c2)c1`, the DAPI nuclei signal change (viability), lower = more cytotoxic is 0.0489% and -1.97%; the inhibition was -19.1% (inactive) and 61.3% (active).

For the compound `Cc1ccc(Cc2c(-c3ccccc3)nc3ccc(Cl)cn23)cc1`, the DAPI nuclei signal change (viability), lower = more cytotoxic is 0.00442% and the inhibition is -0.293% (inactive).

Regarding `Cc1cccc(NC(=O)c2nnn(-c3cccc(C(F)(F)F)c3)c2N)c1`, the DAPI nuclei signal change (viability), lower = more cytotoxic was -5.82% and the inhibition is 3.82% (inactive).

As to `COc1ccc2nc(SCC(=O)Nc3c(C)cc(C)cc3C)[nH]c2c1`, the DAPI nuclei signal change (viability), lower = more cytotoxic was found to be -8.51% and the inhibition is 24.4% (inactive).

For the compound `Cc1cccc(NC(=O)CN2C(=O)c3ccccc3C2=O)c1C`, the DAPI nuclei signal change (viability), lower = more cytotoxic is 2.88% and the inhibition was -5.58% (inactive).

As to `Cc1cc(C)n(-c2cc(Oc3ccccc3)ncn2)n1`, the DAPI nuclei signal change (viability), lower = more cytotoxic stood at 6.79% and the inhibition was -18.3% (inactive).

On to `CC1O[C@@H](OC2C(O)C(C)O[C@H](OC(=O)[C@]34CCC(C)(C)C[C@H]3C3=CCC5[C@@]6(C)CC(O)C(O[C@@H]7OC(CO)C(O)[C@@H](O)[C@@H]7O)[C@@](C)(C(=O)O)C6CC[C@@]5(C)[C@]3(CO)CC4)C2O[C@H]2OC(C)[C@@H](O[C@@H]3OCC(O[C@@H]4OC(CO)C(O)[C@H](O)C4O)[C@@H](O)[C@@H]3O)[C@H](O)C2O)C(O)C(O)C1O` (stereo partly drawn), for which the DAPI nuclei signal change (viability), lower = more cytotoxic was -3.05% and the inhibition was 18.4% (inactive).

Turning to `COc1ccc(-c2csc(-c3cccs3)n2)cc1OC`, the DAPI nuclei signal change (viability), lower = more cytotoxic is -4.83% and the inhibition is -5.04% (inactive).

`Cc1ccc(/C=N/NC(=S)Nc2cccc(S(=O)(=O)N(C)C)c2)o1`: the DAPI nuclei signal change (viability), lower = more cytotoxic came to -39% and the inhibition is 65.8% (active).

Turning to `COc1cc(OC)c2ccc(=O)oc2c1C(CCN1CCN(c2ccccc2)CC1)c1ccc2c(c1)OCO2` (stereo not drawn), the DAPI nuclei signal change (viability), lower = more cytotoxic was 10.1% and the inhibition was 25.2% (inactive).

In the case of `CCN(CC)C(=O)C1=C(C)N(Cc2ccccc2)C(=O)C(CC(=O)NC(c2ccccc2)c2ccccc2)C1` (stereo not drawn), the DAPI nuclei signal change (viability), lower = more cytotoxic is -1.27% and the inhibition was 22.4% (inactive).

Consider `Cc1cccc(C(=O)Nc2nnc(S(=O)(=O)N3CCCCCC3)s2)c1`, for which the DAPI nuclei signal change (viability), lower = more cytotoxic stood at -4.18% and the inhibition was 6.02% (inactive).

As to `Cn1c(CCN2CCN(c3ccccn3)CC2)nc2cc(NS(=O)(=O)c3ccc(F)cc3)ccc21`, the DAPI nuclei signal change (viability), lower = more cytotoxic is 6.59% and the inhibition was -5.66% (inactive).

For the compound `COc1ccc(-c2ccc(CN3C(CC(C)C)C(=O)N(Cc4cn(CC5CCCCC5)nn4)CCS3(=O)=O)cc2)cc1` (stereo not drawn), the DAPI nuclei signal change (viability), lower = more cytotoxic stood at -3.84% and the inhibition is 14.3% (inactive).

For `COc1ccc(NC(=O)C(=O)NCC(=O)Nc2cccc(C(F)(F)F)c2)cc1`, the DAPI nuclei signal change (viability), lower = more cytotoxic is -2.54% and the inhibition was 4.19% (inactive).

As for `COc1ccccc1NC1=NC2(CCCC2)N=C(N)N1`, the DAPI nuclei signal change (viability), lower = more cytotoxic is -8.79% and the inhibition was 8.65% (inactive).

As to `Cc1cccc(NC(=O)c2cccc(C(F)(F)F)c2)c1`, the DAPI nuclei signal change (viability), lower = more cytotoxic came out at -13.3% and the inhibition is -0.148% (inactive).

For `COc1ccc(NC(=O)C2Cc3c(-c4ccc5c(c4)OCO5)ccnc3O2)cn1` (stereo not drawn), the DAPI nuclei signal change (viability), lower = more cytotoxic is -129% and the inhibition was 146% (inactive).

As to `Nc1ccccc1SC(C[N+](=O)[O-])c1ccccc1` (stereo not drawn), the DAPI nuclei signal change (viability), lower = more cytotoxic was found to be -46.5% and the inhibition was 63.9% (active).

Regarding `COCCNc1ncnc2c1ncn2[C@H]1CN(CCN2CCOCC2)C[C@@H](CO)O1`, the DAPI nuclei signal change (viability), lower = more cytotoxic is -0.911% and the inhibition is 0.573% (inactive).

As for `Cc1ccc(OCCNC(=O)c2cccc(S(=O)(=O)N3CCN(Cc4ccccc4)CC3)c2)cc1`, the DAPI nuclei signal change (viability), lower = more cytotoxic turned out to be 3.36% and the inhibition was -7.75% (inactive).

As to `Cc1ccc(N(Cc2ccccc2O)C(=O)c2ccccc2F)cc1`, the DAPI nuclei signal change (viability), lower = more cytotoxic was 2.35% and the inhibition was -3.73% (inactive).

As for `C=CCn1c(CSc2nc3ccccc3s2)nnc1SCC(=O)NCc1ccco1`, the DAPI nuclei signal change (viability), lower = more cytotoxic amounted to -7.04% and the inhibition was -5.24% (inactive).

In the case of `COc1cc(C#Cc2ccc3cc(CCCO)oc(=O)c3c2)cc(OC)c1`, the DAPI nuclei signal change (viability), lower = more cytotoxic is -19.9% and the inhibition is 46.6% (inactive).

In the case of `CN(Cc1c(F)cccc1Cl)C(=O)COC(=O)Cn1cnc2ccccc2c1=O`, the DAPI nuclei signal change (viability), lower = more cytotoxic is 0.959% and the inhibition was -10.1% (inactive).

Take `O=C(COC(=O)/C=C/c1ccc(Cl)cc1)NC1CCS(=O)(=O)C1` (stereo not drawn): the DAPI nuclei signal change (viability), lower = more cytotoxic was determined as -1.68% and the inhibition was 1.31% (inactive).

As to `Cc1cc(Oc2ccccc2)nc(N2CCOCC2)n1`, the DAPI nuclei signal change (viability), lower = more cytotoxic was 6.77% and the inhibition was -9.8% (inactive).

Turning to `CN(CC(=O)Nc1ccc(F)cc1)C(=O)c1ccc(-c2ccc(Cl)cc2)o1`, the DAPI nuclei signal change (viability), lower = more cytotoxic was 0.479% and the inhibition is -10.2% (inactive).

For `COC(C[C@@H](O)C[C@H](O)[C@H](C)OCc1ccccc1)OC`, the DAPI nuclei signal change (viability), lower = more cytotoxic was 5.91% and the inhibition is -1.79% (inactive).

As to `COc1ccccc1NC1=NC(c2ccc(Cl)cc2)N=C(N)N1` (stereo not drawn), the DAPI nuclei signal change (viability), lower = more cytotoxic is -23.4% and the inhibition is 58.3% (active).

On to `COc1ccc(-c2cc(NC=O)c3ncc(-c4cc(OC)c(OC)c(OC)c4)n3c2)c(OC)c1`, for which the DAPI nuclei signal change (viability), lower = more cytotoxic was -24.8% and the inhibition is 52.6% (active).

For `O=C(Nc1cc2c3c(c1)C1CCCC1CN3CC1CCCC21)c1ccc([N+](=O)[O-])cc1` (stereo not drawn), the DAPI nuclei signal change (viability), lower = more cytotoxic stood at -11.5% and the inhibition was 53.3% (active).

With `COc1cccc(NC(=O)c2cc(S(=O)(=O)N3CCc4ccccc43)cn2C)c1`, the DAPI nuclei signal change (viability), lower = more cytotoxic is -2.57% and the inhibition is -1.15% (inactive).

For `COc1cccc2sc(N(CCCN(C)C)C(=O)C(c3ccccc3)c3ccccc3)nc12`, the DAPI nuclei signal change (viability), lower = more cytotoxic was -45.3% and the inhibition is 117% (active).

On to `Nc1nnc(SCC(=O)Nc2ccc3nc(SCC(=O)Nc4ccccc4)sc3c2)s1`, for which the DAPI nuclei signal change (viability), lower = more cytotoxic was determined as -9.1% and the inhibition was -21.4% (inactive).

For `Cc1ccc(OCC(=O)Nc2ccc(-c3nc4ncccc4o3)cc2)cc1`, the DAPI nuclei signal change (viability), lower = more cytotoxic is 18.7% and the inhibition is 14% (inactive).
